# High-throughput results (PubChem BioAssay)
# Epigenetic reg: regulators of epigenetic silencing causing reporter derepression in mouse cells | murine LDR cells, GFP reporter derepression, 30 h | Potency, µM (doses to about 53.9 µM), most hits filed as activators | actives 0.2% (n = 280,000) | AID 1865; also: nearly all actives have a fitted effect of over 60% in size
#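 In this reporter-derepression format, murine cells bearing a silenced integrated CMV-GFP locus incubate with test compound (30 h, 37 C), then are washed and imaged; fluorescent objects of 20–120 um count as induced cells.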
# HTT ATP protect: cytoprotection in Huntington HTT-Q103 PC12 cell model. PC12 HTT-Q103 induced, cytoprotection, ATP luminescence, 40 h. Potency, µM (titrated, usually from 56.4 µM), actives largely listed as activators. actives 0.14% (n = 230,000); also: nearly all actives have a fitted effect of over 45% in size
#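 Compounds were screened for protection of PC12 cells against cell death after tebufenozide induction (100 nM final) of mutant Huntingtin exon 1 (Q103) fused to GFP.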
# PINK1 modulator: changes PINK1 expression; PINK1 immunofluorescence, high-content cytometry, 24 h; actives 0.2% (n = 410,000); Potency, µM (titrated, usually from 76.6 µM), usual class: activators; active = well fitted activation curve with a large enough effect; inconclusive = small, poorly fitted or top-dose-only effect; cell line not stated here; also: nearly all actives have a fitted effect of over 65% in size
#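 Cells are seeded, rested 12 hours, then given compound at five concentrations or DMSO for 24 hours. After fixation, blocking and antibody staining, PINK1 amount and mitochondrial localization are scored; CCCP serves as control.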
# HTT aggregate: inhibitors of mutant huntingtin aggregate formation in PC12 cells | PC12 HttQ103-GFP aggregates, Acumen cytometry, 40 h | actives 1.1% (n = 220,000) | Potency, µM (doses to about 46.1 µM), usual class: inhibitors; also: nearly all actives have a fitted effect of over 60% in size
#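 PC12 cells stably carrying ecdysone-inducible HTT exon 1 Q103–GFP were induced with tebufenozide (100 nM final) and treated with library compounds in titration. GFP aggregates in lysates were counted by laser scanning cytometry.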
# Hits are given with their value; 0 = inactive; ? = inconclusive; - = no result given; [ ] = remark or other dose. The full list was thinned out, with hits kept by preference. Unless noted, calls follow the shape of the dose curve; as a rule, active = well fitted curve in the direction sought with a large enough effect; inconclusive = small, poorly fitted or top-dose-only effect, or another doubt; inactive = no such curve, though single readings can be large; an effect the other way counts as inactive or inconclusive.
SMILES,Epigenetic reg,HTT ATP protect,PINK1 modulator,HTT aggregate
O=C(Cn1c2c(sc1=O)C1c3ccccc3OCC1CS2)Nc1ccc(Cl)c(Cl)c1 (centres undefined),0,0[10 µM],0,2.8µM
CCN1C(=S)SC(=O)C1=C1C=C(C)N(CCO)C(C)=C1,14.1µM,0,0,0
CS(=O)(=O)N(CC(=O)NCc1ccncc1)Cc1ccc(Cl)cc1,0,0,0,0.63µM
N#CC(C#N)=C1C=CC=CN1/C(=C\c1ccco1)C(=O)c1ccc(Br)cc1,?,0[10 µM],0,?
O=C(CN1CCCCCC1)NCC1CCCO1 (centres undefined),0,2.24µM,0,0[9.22 µM]
Cc1ccc(NC(=S)NNC(=O)c2cccc([N+](=O)[O-])c2)cc1Cl,0,0[10 µM],35µM,0[9.22 µM]
CCOC(=O)c1sc(=S)n(C)c1NC(=O)c1ccccc1,0,0[10 µM],0,0
CCOC(=O)/C(=N/Nc1ccccc1)Sc1nnnn1-c1ccc(C)cc1,0,0[10 µM],0,0
Clc1ccc(Nc2ncnc3c2cnn3-c2ccccc2)cc1,0,0,0,3.5µM
CCCCCCCCCCCCCCCC(=O)NCCc1ccc(O)c(O)c1,?,0,-,-
Cc1cc(C)nc(/N=C(\N)Nc2ccc(C(C)C)cc2)n1,0,0[10 µM],40µM,0[9.22 µM]
CCn1c(SCC(=O)NC2CCCc3ccccc32)nnc1-c1cccs1 (centres undefined),0,0,0,0
CN(C(=S)NC(=O)c1ccc(Br)o1)c1ccccc1,0,?,0,0
Cn1c(=O)[nH]c(=O)c2c1nc(SCCN1CCOCC1)n2CCCc1ccccc1,0,0,0,0
N#Cc1c2ccc(O)cc2n2ccccc12,0,0,0,10µM
COc1ccc(-c2cc(CCCC(=O)NCCc3ccc(OC)cc3OC)no2)cc1,0,0[0.074 µM],11.2µM,0
O=C(Cn1cnc2ccccc21)Nc1ccc(SC(F)F)cc1,0,0[10 µM],0,?
CCOC(=O)C(C(=O)OCC)C1N=C(N)N=C2Oc3ccccc3N21 (centres undefined),0,0[10 µM],0,3.2µM
O=C(CN1CCCCC1)N1CCCc2c1c(=O)oc1ccc(OCc3ccccc3)cc21,0,3.16µM,0,?
O=C(C1CCCN(S(=O)(=O)c2cccc3nonc23)C1)N1CCN(c2ccccc2Cl)CC1 (centres undefined),0,-,0,0
Cc1cccc(NC(=S)N=Nc2c(O)[nH]c3ccccc23)c1,0,-,0,3.98µM
CC1=Nc2ccccc2/C1=C\c1nc(-c2ccccc2)oc1O,0,?,0,0
NS(=O)(=O)c1ccc(NC(=O)c2ccc3c(c2)OCO3)cc1,-,-,0,-
COc1ccccc1N1CCN(Cc2cc(COC(C)C)c3cccnc3c2O)CC1,3.55µM,-,0,-
O=c1c(Br)c(Br)cnn1-c1ccccc1,0,0[10 µM],0,5.6µM
SMILES,Epigenetic reg,HTT ATP protect,PINK1 modulator,HTT aggregate
CCN1C(=O)/C(=C/C=C2/SCCN2C)SC1=S,0,0,0,0
CCc1nc2ccccc2n(CCOCCn2c(=O)c(CC)nc3ccccc32)c1=O,0,0,10µM,0
Nc1cc(-c2ccc(Br)cc2)nn1S(=O)(=O)c1cccc2nsnc12,0,0,0,25.1µM
Fc1cccc(Nc2nc3ccccc3n3cnnc23)c1,-,-,0,-
CCOC(=O)/C(=N/Nc1ccc(Cl)cc1)Sc1nnnn1-c1ccc(C)cc1,0,0[10 µM],0,2.5µM
Cc1ccc(C(C#N)c2ccc3c(C(F)(F)F)cc(C(F)(F)F)nc3n2)cc1 (centres undefined),0,0,8.9µM,?
O=C(Nc1cccnc1)c1sc(Nc2ccccc2)nc1-c1ccccc1,0,0[10 µM],?,0
Nc1nc2[nH]c(=O)[nH]c2c(=O)[nH]1,0,-,0,-
CCN(CC)c1ccc2cc(S(=O)(=O)c3ccc(Cl)cc3)c(=O)oc2c1,?,-,0,0
CCCn1c(-c2nonc2N)nc2ccccc21,0,0[10 µM],0,12.6µM
COC(=O)c1ccc(NC(=O)CC2C(=O)N(c3ccccc3)C(=O)N2Cc2cccs2)cc1 (centres undefined),0,-,0,-
O=C(NCc1ccccc1)c1onc(CSc2ccccn2)c1C(=O)NCc1ccccc1,0,0[10 µM],0,0[9.22 µM]
